The panel holds about 83,000 compounds, 20% with a hit somewhere; the sample as a whole holds those more often.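 Single-dose data. Exposure time 48 hours. Values below 10 considered active.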 Values without a mark were called inactive. Calls of active or inactive are those of the source.
Assays:
Experiment in all cases: NCI-60 one-dose screen, 48 h (100 = growth as untreated, 0 = no growth, -100 = all killed)
Conditions in all cases: 10 µM unless noted
[1] = test system: SK-MEL-2 melanoma
[2] = test system: EKVX NSCLC
[3] = test system: SN12C renal
[4] = test system: UO-31 renal
[5] = test system: TK-10 renal
[6] = test system: ACHN renal
[7] = test system: CAKI-1 renal
[8] = test system: A498 renal
[9] = test system: CCRF-CEM leukemia
[10] = test system: RPMI-8226 leukemia
[11] = test system: OVCAR-8 ovarian
[12] = test system: OVCAR-5 ovarian
[13] = test system: OVCAR-4 ovarian
[14] = test system: SK-OV-3 ovarian
[15] = test system: IGROV1 ovarian
[16] = test system: OVCAR-3 ovarian
[17] = test system: HS 578T breast
[18] = test system: NCI/ADR-RES ovarian
[19] = test system: SR leukemia

SMILES	growth [1]	growth [2]	growth [3]	growth [4]	growth [5]	growth [6]	growth [7]	growth [8]	growth [9]	growth [10]	growth [11]	growth [12]	growth [13]	growth [14]	growth [15]	growth [16]	growth [17]	growth [18]	growth [19]
COc1cc(CC(=O)n2ncc3ccc(N)cc32)cc(OC)c1OC	98%	91.8%	107%	70.2%	108%	94.9%	85.9%	97.4%	101%	100%	104%	91.9%	88.4%	95.6%	90.7%	108%	103%	90.1%	
C#Cc1cccc(NC(=O)Nc2cccc(NC(=O)CCl)c2)c1	6.45% [8.25 µM] (active)	102% [8.25 µM]	-67.7% [8.25 µM] (active)	-64.7% [8.25 µM] (active)	-59.8% [8.25 µM] (active)	-72.7% [8.25 µM] (active)	15.8% [8.25 µM]	76.5% [8.25 µM]	14.9% [8.25 µM]	9.12% [8.25 µM] (active)	-7.18% [8.25 µM] (active)	12.8% [8.25 µM]	-35.9% [8.25 µM] (active)	59% [8.25 µM]	-57% [8.25 µM] (active)	-70.8% [8.25 µM] (active)	29.6% [8.25 µM]	-15.1% [8.25 µM] (active)	
O=C1NN(C(=O)c2ccccc2)C(c2ccc(Cl)c(Cl)c2)=C/C1=C\c1ccc([N+](=O)[O-])cc1	100%	88.3%	92.3%	61.9%	106%	90.3%	77.1%	80.4%	88.5%	59.2%	89.3%	113%	75.2%	96.7%	84.3%	86.6%	78.3%	92.6%	
CC(C)=CCC[C@](C)(O)[C@H]1CC[C@]2(C)[C@@H]1CC[C@@H]1[C@@]3(C)C/C(=C/c4ccccc4)C(=O)C(C)(C)[C@@H]3CC[C@]12C	98.3%	96.4%	91%	66.7%	63.8%	96.3%	53.7%	85.6%	87.8%	79.3%	93.4%	102%	89.2%	97.8%	101%	103%	91.3%	100%	
CC1(C)NCCC[C@]2(C)[C@H]3CC[C@@H]4[C@H]5[C@H](C(=O)/C=C/c6ccco6)CC[C@]5(CO)CC[C@@]4(C)[C@]3(C)CC[C@@H]12	117%	101%	82.1%	67.3%	9.01% (active)	99.6%	76.1%	51.3%	74.6%	44.2%	95.2%	101%	79.9%	93.1%	89.5%	92.6%	86.8%	95.2%	
CCNc1nc2ccc(Nc3ccnc4cc(Cl)ccc34)cc2[nH]1	103%	89.9%	75.3%	84.9%	99.4%	103%	98.9%	89.5%	42.8%	86.7%	75.8%	113%	82.6%	108%	91.3%	107%	91.4%	95.8%	
N#CC1=C(N)Oc2c(ccc3ccccc23)C1c1ccccc1Cl (centres undefined)	55.9%	65.3%	22.2%	43.2%	6.11% (active)	34%	27.4%	-10.3% (active)	29.6%		7.5% (active)	38.8%	42.2%	59.3%	24.9%	5.72% (active)	16.8%	-0.548% (active)	
O=C(NNc1nc2c(F)cccc2n2cccc12)c1cnccn1	48.7%	18.5%	34.3%	8.05% (active)	48.9%	4.68% (active)	17.6%	54.3%	10.8%		21.1%	39%	28.1%	28.4%		23.2%	77.3%	3.12% (active)	7.37% (active)
Cn1cc(-c2csc(-c3c[nH]c4ccccc34)n2)c2ccnc(Cl)c21	94.4%	79.6%	76.5%	49.3%	77.4%	54.2%	66.1%	53.8%	57.4%	53.8%	78.3%	127%		93.9%	91.8%	81%	80.8%	81.8%	
Cc1nc2sccn2c1-c1cn2ccsc2n1	98%	80.5%	93.6%	89.7%	103%	99.3%	53.1%	82.7%	96.3%	65%	96%	87.7%	70.8%	94.9%	14.3%	85.8%	87%	98%	
COc1ccc(-c2nc(S(=O)(=O)c3ccccc3)c(S(=O)CC(=O)N3CCC(C)CC3)o2)cc1 (centres undefined)	67.9%	65.7%	-33.3% (active)	-65.9% (active)	33.1%	-29.8% (active)	34.5%	83.8%	1.85% (active)	-14.6% (active)	33.9%	48%	28.8%	92.2%	25.6%	-42.6% (active)	77.7%	59.7%	
Cc1c2cc[nH]c(=O)c2c(C)c2c1[nH]c1cc(OCCN3CCN(C)CC3)ccc12	-13.1% (active)	-2.81% (active)	21%	2.27% (active)	27.5%	-17.5% (active)	43.7%	-29.1% (active)	13.9%	-8.18% (active)	5.54% (active)	16.1%	-1.71% (active)	-1.65% (active)	20.2%	17.1%	15.1%	23.2%	
O=C(CSc1nc2ccccc2[nH]1)NCc1ccccc1	120%	101%	95.8%	83.6%	4.87% (active)	95.4%	82.1%	105%	103%	101%	104%	95.4%	97.6%	101%	102%	105%	97.9%	102%	
COc1ccc(C(=O)c2cc(OC)c(OC)c(OC)c2)cc1O	59.6%	43.8%	15.2%	32.7%	65.3%	25.6%	37.2%	75%	5.92% (active)	12.7%	14.1%	31.8%	30.6%	37.2%			28.8%	-32.3% (active)	7.02% (active)
N#C/C(=C\c1ccc([N+](=O)[O-])s1)c1nc2cc(Br)ccc2s1	-41.1% (active)	-30.8% (active)	-30.1% (active)	-52.1% (active)	4.33% (active)	-56.8% (active)	-2.73% (active)	109%	-19.5% (active)	-43.5% (active)	-19.7% (active)	20.5%	-11.6% (active)	10.1%	-32.7% (active)	-28.6% (active)		-28.5% (active)	-18.3% (active)
COC(=O)C(CC=O)C(=O)C(=O)Nc1cccc(C(F)(F)F)c1 (centres undefined)	109%	92.1%	92.2%	86.6%	102%	105%	97.7%	83.4%			90.5%	112%	105%	93.5%	102%	106%	90.6%	107%	
COc1ccc2nc(-c3ccc(-c4noc(-c5cc(OC)c(OC)c(OC)c5)n4)cc3)[nH]c2c1	99.2%	91.9%	80.7%	108%	102%	97.9%	96.5%	101%			33.6%	113%	-53.4% (active)	116%	110%	44.8%	72.6%	45.3%	18.9%

Source: PubChem BioAssay (NCI)
